Holding throughout (experiment): NCI-60 one-dose screen, 48 h (100 = growth as untreated, 0 = no growth, -100 = all killed)
Common to all, as to conditions: 10 µM unless noted

The subject of test [1] is NCI-H23 lung.
Test [2] relates to NCI-H226 lung.
Test [3] relates to NCI-H322M lung.
Test [4] deals with HOP-62 NSCLC.
Test [5] relates to NCI-H460 lung.
Test [6] concerns HOP-92 NSCLC.
Test [7] relates to NCI-H522 lung.
The test system of test [8] is A549/ATCC NSCLC.
For test [9], the system named is 786-0 renal.
For test [10], the system named is COLO 205 colon.

The structures appear in SMILES notation. The panel holds about 83,000 compounds, 20% with a hit somewhere; the sample as a whole holds those more often.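 Values shown are percent growth following 48 h exposure of cells in 96-well plates to a single concentration of compound; below 10 was considered active.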 Unmarked numbers belong to inactive results. Calls of active or inactive are those of the source.

Turning to `O=C(CCc1nnc(Cn2cnc3nc[nH]c3c2=O)o1)c1nc2ncccc2[nH]1`, the growth was 97.4% in test [1]; 101% in [2]; 92.3% in [3]; 97.3% in [4]; 105% in test [5]; 104% in [6]. Also, the growth is 94.3% in [7], 98.1% in [8], 93.7% in test [9] and 104% in test [10].

In the case of `C=C(C)[C@@H]1CC[C@]2(C(=O)OC)CC[C@]3(C)[C@H](CC[C@@H]4[C@@]5(C)C/C(=C/NC(N)=S)C(=O)C(C)(C)[C@@H]5CC[C@]43C)[C@@H]12`, the growth in test [1] is 80.4%; in [2], 86.3%; in [3], 101%; in test [4] it was 97.5%; in [5] it was 88.9%; in [6], 90.4%. In addition, the growth in test [7] is 88.2%; in [8] it was 76.5%; in [9], 108%; in test [10] it was 110%.

In the case of `COc1ccc(-c2nc3c(c(-c4ccccc4)nn3-c3ccccc3)c(-c3ccc(N4CCOCC4)cc3)c2C#N)cc1`, the growth in [1] was 94%; in test [2] it was 102%; in test [3], 102%; in test [4], 104%; in test [5] it was 97.4%; in test [6], 99.4%. The growth is 103% in test [7], 103% in test [8], 82.4% in test [9] and 124% in test [10].

Consider `COc1cc(N2C(=O)[C@H](O)C2c2ccc(SC)cc2)cc(OC)c1OC` (stereo not given in full), for which the growth in test [1] is 23%; in test [2] it was 68.6%; in [3], 37.1%; in test [4], 21.6%; in test [5] it was 5.6% (active); in test [6] it was 26.1%. Besides, the growth in test [7] was -19.8% (active); in test [8], 17%; in test [9] it was 11.3%; in test [10], -53.3% (active).

`CC(C)CCNC(=O)Cn1cccc(NC(=O)OCc2ccccc2)c1=O`: the growth in test [1] was 88%; in [2] it was 87.4%; in [3], 112%; in test [4], 93.8%; in test [5] it was 102%; in test [6] it was 91.5%. Besides, the growth was 88.2% in [7], 95.6% in [8], 111% in test [9] and 108% in [10].

On to `COc1cc(-c2cc(-c3cccs3)c(C#N)c(N3CCOCC3)n2)cc(OC)c1OC`, for which the growth in test [1] is 101%; in test [2], 111%; in test [3] it was 100%; in test [4], 134%; in test [5], 11.1%; in test [6] it was 101%. Moreover, the growth in [7] is 80.3%; in test [8], 83.6%; in test [9] it was 37.7%; in test [10], 56.4%.

For the compound `N#Cc1nc(-c2ccccc2)oc1S(=O)(=O)N1CCOCC1`, the growth in test [1] was 89.9%; in [2], 102%; in [3] it was 100%; in [4] it was 97.9%; in test [5] it was 109%; in test [6] it was 108%. For the same compound, the growth in [7] is -55.5% (active); in test [8], 94.5%; in test [9], 88%; in [10], 0.0605% (active).

For the compound `COC(=O)c1cc(-c2ccc(S(C)(=O)=O)cc2)[nH]c1N/N=C/c1c(Cl)cccc1Cl`, the growth was 29.6% in test [1]; 47.5% in [2]; 15.4% in [3]; 3.22% (active) in [4]; 3.65% (active) in test [5]; 18.9% in [6]. Further, the growth was -15.1% (active) in [7], 25.2% in [8], 5.08% (active) in test [9] and -19.3% (active) in [10].

Turning to `COc1cc(/C=C/C(=O)c2cccc(Nc3nc(Nc4ccccc4)nc(Nc4ccccc4)n3)c2)cc(OC)c1OC`, the growth in [1] is 40.7%; in test [2], 68.6%; in test [3], 87.2%; in [4] it was 74.6%; in [5], 59.9%; in [6] it was -48.2% (active). The growth in test [7] was 87.8%; in test [8] it was 59.5%; in test [9], 65.1%; in test [10], 61.2%.

On to `COC(=O)c1c2c(c(C)[n+]([O-])c1C)C(=O)C=C(NCc1ccc(Br)cc1)C2=O`, for which the growth was -44.8% (active) in [1]; -42.9% (active) in test [2]; -14.9% (active) in test [3]; -77.2% (active) in test [4]; -53.8% (active) in test [5]; -53.8% (active) in test [6]. Also, the growth in [7] is -44.8% (active); in [8], -28.2% (active); in test [9], -8.26% (active); in test [10], -69.8% (active).

Consider `CC[C@]12C=CCN3CC[C@@]4(c5cc(NC(=O)CCC(=O)OCc6cn(Cc7ccc(F)cc7)nn6)c(OC)cc5N(C)[C@H]4[C@@](O)(C(=O)OC)[C@@H]1OC(C)=O)[C@@H]32`, for which the growth was 97.2% in test [1]; 95.2% in test [2]; 94.3% in test [3]; 100% in [4]; 106% in test [5]; 92.5% in test [6]. In addition, the growth was 98.5% in test [7], 96.5% in test [8], 96.4% in [9] and 107% in test [10].

For `C/C(=N\NC(=O)c1ccccc1O)c1cccc(/C(C)=N/NC(=O)c2ccccc2O)n1`, the growth in [1] is 44.4%; in [2], 50%; in test [3], 38.7%; in [4], 30.3%; in test [5], 21.3%; in test [6], 43.5%. In addition, the growth in [7] was 61.4%; in [8] it was 54.6%; in test [9], 33.6%; in [10], 35.2%.

Regarding `CCCCN[C@H]1CC[C@@]2(C)[C@@H](CC[C@@]3(C)[C@H]2[C@H](O)C[C@H]2/C(=C(\CCC=C(C)C)C(=O)OC)[C@@H](OC(C)=O)C[C@@]23C)[C@@H]1C`, the growth is 90.5% in test [1]; 98% in test [2]; 97.2% in [3]; 103% in test [4]; 100% in test [5]; 86.5% in test [6]. Further, the growth in test [7] is 93%; in test [8], 103%; in test [9], 99.2%; in [10] it was 104%.

As for `COc1ccc(/C(C)=C(/c2ccc(OCCCN(C)C)cc2)c2ccc(OC(=O)Cc3ccccc3)cc2)cc1`, the growth is 76.4% in test [1]; 91.5% in test [2]; 98.3% in test [3]; 83.3% in test [4]; 70.8% in [5]; 50.5% in [6]. For the same compound, the growth was 57.5% in test [7], 58.4% in test [8], 71.6% in test [9] and 76.1% in test [10].

The values above are taken from PubChem BioAssay (NCI).
